Source: PubChem BioAssay (NCI)
Compounds without any hit were thinned out: in the full panel of roughly 79,000, 15% have a hit. Calls of active or inactive are those of the source. No stated cut-off is given here; in the data, active means growth inhibition above about 70%; inactive means the rest.

Legend:
[1] = NCI Yeast Anticancer Drug Screen. Data for the wt1 strain (AID 149);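 further: 0% = growth of vehicle-treated wt1 cultures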; conditions: S. cerevisiae wt1 strain (SPY 50644) growth inhibition, stronger effect = higher value
In short: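 Yeast wt1 strain exposed to compounds; growth inhibition measured relative to vehicle-treated controls.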

[2] = NCI Yeast Anticancer Drug Screen. Data for the rad50EPP+ strain (AID 151);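 further: 0% = growth of vehicle-treated control cultures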; conditions: S. cerevisiae rad50 mutant strain, stronger effect = higher value
In short: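 Compounds were applied to the rad50EPP+ yeast strain, which bears a defined DNA repair alteration, and growth inhibition was determined relative to vehicle-treated cultures.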

[3] = NCI Yeast Anticancer Drug Screen. Data for the mgt1 strain (AID 153); conditions: S. cerevisiae mgt1 mutant growth inhibition, stronger effect = higher value
In short: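 Strain: mgt1 yeast, one of a set carrying defined DNA damage repair or cell cycle control alterations. Compound-treated growth compared with vehicle.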

[4] = NCI Yeast Anticancer Drug Screen. Data for the rad50 strain (AID 155);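 further: 0% = growth of vehicle-only cultures of the same strain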; conditions: S. cerevisiae rad50 strain growth inhibition, stronger effect = higher value
In short: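 Yeast carrying a defined DNA repair defect were exposed to test compounds, and growth was compared with vehicle-treated controls to give percent inhibition.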

[5] = NCI Yeast Anticancer Drug Screen. Data for the mec2-1 strain (AID 157); conditions: S. cerevisiae mec2-1 strain, stronger effect = higher value
In short: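 Strain: mec2-1 (DNA repair/cell cycle alteration). Compound exposure, then growth measured; inhibition expressed relative to vehicle.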

[6] = NCI Yeast Anticancer Drug Screen. Data for the rad14 strain (AID 159);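 further: 0% = growth of vehicle-treated control cultures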; conditions: S. cerevisiae rad14 strain growth inhibition, stronger effect = higher value
In short: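 Yeast cells carrying a defined DNA-repair defect were exposed to compounds, and growth inhibition was calculated relative to vehicle-treated control cultures.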

[7] = NCI Yeast Anticancer Drug Screen. Data for the sgs1 mgt1 strain (AID 161);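 further: 0% = growth of cultures given vehicle only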; conditions: S. cerevisiae sgs1 mgt1 strain, stronger effect = higher value
In short: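 Test agents were incubated with a DNA-repair-mutant yeast strain. Growth was then read and compared against vehicle-treated controls.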

[8] = NCI Yeast Anticancer Drug Screen. Data for the CLN2oe strain (AID 163);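 further: 0% = growth of vehicle-only control cultures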; conditions: S. cerevisiae CLN2oe strain, stronger effect = higher value
In short: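 Growth of a genetically modified yeast strain is measured after compound exposure and compared with cultures given vehicle alone.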

[9] = NCI Yeast Anticancer Drug Screen. Data for the cln2 rad14 strain (AID 165);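 further: 0% = growth equal to vehicle treated cultures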; conditions: S. cerevisiae cln2 rad14 strain, stronger effect = higher value
In short: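 Compounds are applied to the cln2 rad14 yeast strain, and growth is then compared with that of vehicle-treated cultures to give inhibition.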

[10] = NCI Yeast Anticancer Drug Screen. Data for the bub3 strain (AID 167); conditions: S. cerevisiae bub3 mutant strain, stronger effect = higher value
In short: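 Compounds were applied to a genetically altered yeast strain carrying a cell-cycle control defect. Growth inhibition was scored against vehicle-treated controls.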

[11] = NCI Yeast Anticancer Drug Screen. Data for the wt2 strain (AID 169);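 further: 0% = growth of vehicle-treated yeast cultures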; conditions: S. cerevisiae wt2 strain growth inhibition, stronger effect = higher value
In short: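 This strain belongs to a panel of yeast strains with defined genetic alterations in DNA damage repair or cell cycle control. Compounds are applied, and growth inhibition is measured against vehicle-treated cultures.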

[12] = NCI Yeast Anticancer Drug Screen. Data for the mlh1 strain (AID 171);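 further: 0% = growth of vehicle-treated control cultures of the same strain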; conditions: S. cerevisiae mlh1 strain growth inhibition, stronger effect = higher value
In short: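 Growth of the mutant yeast strain after compound exposure, expressed as inhibition relative to vehicle-only controls.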

[13] = NCI Yeast Anticancer Drug Screen. Data for the sgs1 strain (AID 173);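 further: 0% = growth of vehicle-only control cultures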; conditions: S. cerevisiae sgs1 mutant, stronger effect = higher value
In short: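 Growth of a yeast strain bearing a defined genetic alteration is measured after compound treatment. Inhibition is expressed relative to vehicle-only controls.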

[14] = NCI Yeast Anticancer Drug Screen. Data for the mlh1 rad18 strain (AID 175); conditions: S. cerevisiae mlh1 rad18 strain growth inhibition, stronger effect = higher value
In short: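 Read-out is yeast growth inhibition, calculated against vehicle-only controls. The compound was applied to a strain engineered with DNA damage repair alterations.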

[15] = NCI Yeast Anticancer Drug Screen. Data for the rad18 strain (AID 177); conditions: S. cerevisiae rad18 mutant growth inhibition, stronger effect = higher value
In short: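 Growth of the mutant yeast strain after compound exposure, normalised to vehicle-only cultures.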

[16] = at 5.0 µM (retest, dose inferred, filed as 0.5)
[17] = at 50.0 µM (retest, dose inferred, filed as 5.0)

Measured: growth inhibition

CC(C)(C)[Si](C)(C)OCC1OC(n2cnc3c(N)ncnc32)C2OC(=S)OC12 (stereo unspecified)
active: [4]; at 100.0 µM 98% | [6]; at 100.0 µM 96% | [9]; [17] 98% | [13]; at 100.0 µM 80% | [15]; at 100.0 µM 86%
inactive: [1]; at 1.2 µM 1% | [1]; at 3.7 µM -1% | [1]; at 11.0 µM 0% | [1]; at 33.0 µM 2% | [1]; at 100.0 µM 17% | [2]; at 1.2 µM -5% | [2]; at 3.7 µM -6% | [2]; at 11.0 µM -3% | [2]; at 33.0 µM 3% | [2]; at 100.0 µM 8% | [3]; at 1.2 µM -1% | [3]; at 3.7 µM 0% | [3]; at 11.0 µM 0% | [3]; at 33.0 µM -29% | [3]; at 100.0 µM 14% | [4]; at 1.2 µM -1% | [4]; at 3.7 µM 5% | [4]; [16] 5% | [4]; at 11.0 µM -19% | [4]; at 33.0 µM 17% | [4]; [17] 45% | [4]; at 50.0 µM 4.45% | [5]; at 1.2 µM 0% | [5]; at 3.7 µM 2% | [5]; [16] 5% | [5]; at 11.0 µM 2% | [5]; at 33.0 µM 7% | [5]; [17] 56% | [5]; at 50.0 µM 40% | [5]; at 100.0 µM 28% | [6]; at 1.2 µM 0% | [6]; at 3.7 µM 2% | [6]; at 11.0 µM 3% | [6]; at 33.0 µM 11% | [7]; [16] 5% | [7]; [17] 29% | [7]; at 50.0 µM 11.6% | [8]; at 1.2 µM -2% | [8]; at 3.7 µM -3% | [8]; at 11.0 µM -1% | [8]; at 33.0 µM -2% | [8]; at 100.0 µM 9% | [9]; [16] 3% | [9]; at 50.0 µM -15.6% | [10]; at 1.2 µM 0% | [10]; at 3.7 µM 2% | [10]; [16] -42% | [10]; at 11.0 µM 3% | [10]; at 33.0 µM 3% | [10]; [17] 3% | [10]; at 50.0 µM 48.4% | [10]; at 100.0 µM 10% | [11]; at 1.2 µM -1% | [11]; at 3.7 µM 9% | [11]; at 11.0 µM 1% | [11]; at 33.0 µM 2% | [11]; at 100.0 µM 36% | [12]; at 1.2 µM -1% | [12]; at 3.7 µM -2% | [12]; at 11.0 µM -3% | [12]; at 33.0 µM 0% | [12]; at 100.0 µM 37% | [13]; at 1.2 µM -1% | [13]; at 3.7 µM 2% | [13]; at 11.0 µM 4% | [13]; at 33.0 µM 14% | [14]; [16] 7% | [14]; [17] 22% | [14]; at 50.0 µM 48.1% | [15]; at 1.2 µM -1% | [15]; at 3.7 µM 1% | [15]; at 11.0 µM 6% | [15]; at 33.0 µM 22%

c1cc(Nc2ccc3c(c2)OCO3)c2cc(C3CCCCC3)ccc2n1
active: [3]; at 100.0 µM 85% | [4]; at 50.0 µM 99.3% | [4]; at 100.0 µM 73% | [5]; at 50.0 µM 99.5% | [5]; at 100.0 µM 72% | [6]; at 100.0 µM 78% | [7]; at 50.0 µM 99.2% | [9]; at 50.0 µM 98.7% | [10]; [17] 98% | [10]; at 50.0 µM 98.6% | [10]; at 100.0 µM 74% | [11]; at 100.0 µM 81% | [12]; at 100.0 µM 82% | [13]; at 100.0 µM 86% | [14]; [17] 73% | [14]; at 50.0 µM 99.5% | [15]; at 100.0 µM 85%
inactive: [1]; at 1.2 µM 0% | [1]; at 3.7 µM 0% | [1]; at 11.0 µM -4% | [1]; at 33.0 µM -6% | [1]; at 100.0 µM 34% | [2]; at 1.2 µM 1% | [2]; at 3.7 µM -2% | [2]; at 11.0 µM -2% | [2]; at 33.0 µM -3% | [2]; at 100.0 µM 23% | [3]; at 1.2 µM -2% | [3]; at 3.7 µM -4% | [3]; at 11.0 µM -3% | [3]; at 33.0 µM -6% | [4]; at 1.2 µM 19% | [4]; at 3.7 µM -14% | [4]; [16] 4% | [4]; at 11.0 µM 5% | [4]; at 33.0 µM 5% | [4]; [17] 48% | [5]; at 1.2 µM -3% | [5]; at 3.7 µM -2% | [5]; [16] -8% | [5]; at 11.0 µM -4% | [5]; at 33.0 µM -2% | [5]; [17] 23% | [6]; at 1.2 µM 5% | [6]; at 3.7 µM 5% | [6]; at 11.0 µM 7% | [6]; at 33.0 µM 15% | [7]; [16] 0% | [7]; [17] 46% | [8]; at 1.2 µM 1% | [8]; at 3.7 µM 3% | [8]; at 11.0 µM -1% | [8]; at 33.0 µM 4% | [8]; at 100.0 µM 52% | [9]; [16] 40% | [9]; [17] 46% | [10]; at 1.2 µM -1% | [10]; at 3.7 µM -3% | [10]; [16] 10% | [10]; at 11.0 µM -2% | [10]; at 33.0 µM 8% | [11]; at 1.2 µM 0% | [11]; at 3.7 µM -1% | [11]; at 11.0 µM -2% | [11]; at 33.0 µM 0% | [12]; at 1.2 µM -1% | [12]; at 3.7 µM -1% | [12]; at 11.0 µM -2% | [12]; at 33.0 µM 2% | [13]; at 1.2 µM -1% | [13]; at 3.7 µM -2% | [13]; at 11.0 µM -7% | [13]; at 33.0 µM 5% | [14]; [16] 7% | [15]; at 1.2 µM -3% | [15]; at 3.7 µM -7% | [15]; at 11.0 µM -14% | [15]; at 33.0 µM -16%
